ELG1 DNA repair: blocks ELG1-dependent DNA repair in HEK293T cells; HEK293T ELG1-luciferase reporter, luminescence, 16 h; DNA damage induced by 5-fluorouridine; Potency, µM (highest dose often 46.1 µM), usual class: inhibitors; hit rate 2.3% among 330,000; note: nearly all actives have a fitted effect of over 55% in size
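HEK293T cells expressing luciferase-tagged ELG1 (2,000/well) received 5-Fluorouridine plus compound or DMSO for 16 hr at 37 °C. Luciferase was read by ONE-Glo luminescence after 30 min at room temperature.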
ELG1 genotoxic: genotoxicity induction in ELG1-luciferase HEK293T cells | Potency, µM (titrated, usually from 46 µM), most hits filed as activators | HEK293T ELG1-luciferase reporter, luminescence, 16 h | hit rate 1.3% among 330,000; note: nearly all actives have a fitted effect of over 60% in size
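Cells (2,000/well) expressing the ELG1-luciferase fusion are dosed by pin tool and kept 16 hr at 37 °C, 5% CO2. Signal comes from ONE-Glo luciferase reagent after 30 min at room temperature.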
FLuc counter: inhibits or activates purified firefly luciferase, miR-21 counter-screen. P08659. purified FLuc, Km substrates, luminescence inhibition. Potency, µM (doses to about 57.5 µM), usual class: inhibitors. hit rate 6.9% among 360,000; note: nearly all actives have a fitted effect of over 55% in size
Target sequence (P08659 whole entry, looked up): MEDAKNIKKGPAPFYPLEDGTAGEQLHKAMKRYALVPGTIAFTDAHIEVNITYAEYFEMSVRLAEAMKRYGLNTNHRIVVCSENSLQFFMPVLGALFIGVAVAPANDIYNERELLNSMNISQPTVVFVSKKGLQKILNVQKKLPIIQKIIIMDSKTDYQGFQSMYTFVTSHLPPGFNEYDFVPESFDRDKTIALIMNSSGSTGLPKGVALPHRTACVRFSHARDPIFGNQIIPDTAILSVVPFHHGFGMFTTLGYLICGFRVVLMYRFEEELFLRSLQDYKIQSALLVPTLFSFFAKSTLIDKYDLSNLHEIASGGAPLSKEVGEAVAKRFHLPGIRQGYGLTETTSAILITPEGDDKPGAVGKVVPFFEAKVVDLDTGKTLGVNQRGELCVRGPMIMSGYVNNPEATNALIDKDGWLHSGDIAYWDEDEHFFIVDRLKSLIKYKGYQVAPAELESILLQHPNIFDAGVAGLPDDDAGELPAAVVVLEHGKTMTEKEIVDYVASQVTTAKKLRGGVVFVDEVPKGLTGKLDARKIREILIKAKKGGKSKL
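Purified P. pyralis luciferase (10nM final) with 10uM D-luciferin and 10uM ATP (Km levels) in 50mM Tris acetate pH 7.5, 10mM Mg acetate, 0.01% Tween-20, 0.05% BSA; qHTS 6-point titration, ~60 µM downward; luminescence read.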
Rab9 prom act: activators of Rab9 promoter | Potency, µM (highest dose often 9.22 µM), most hits filed as activators | Huh7 Rab9 promoter-luciferase reporter, luminescence, 24 h | hit rate 2.8% among 320,000; note: nearly all actives have a fitted effect of over 60% in size
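Promoter activation is measured as luciferase luminescence in Huh7 cells stably transfected with a Rab9 promoter–luciferase construct, following 24 h compound exposure at 37 °C and 10 min reagent incubation at ambient temperature.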
NPC1 prom act: activates the NPC1 promoter. Huh7 NPC1 promoter luciferase reporter, 24 h. Potency, µM (titrated, usually from 9.22 µM), actives largely listed as activators. hit rate 2.4% among 320,000. AID 485313; note: nearly all actives have a fitted effect of over 60% in size
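Quantitative HTS used a cell-based reporter: Huh7 cells stably bearing the NPC1 promoter upstream of luciferase were treated with compounds for 24 h, and promoter activation was read as luminescence.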
SMN2 splice up: SMN2 splice variant enhancement | hit rate 2.8% among 210,000 | Potency, µM (series often up to 46.1 µM), most hits filed as activators | HEK293 SMN2-luciferase splicing reporter, luminescence, 30-36 h; note: nearly all actives have a fitted effect of over 55% in size
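HEK293 cells carry an SMN2 […]–luciferase reporter in which exon 7 inclusion puts luciferase in frame. Cells were plated 10-12 h before compound addition, then incubated 30-36 h at 37C. ONE-Glo luminescence was read; sodium butyrate at 4.5 mM final served as control.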
Numbers stand for hits; ! = not active in a repeat; [ ] = dose if it differs, or a comment. Hits are enriched below; roughly 9.4% of the tested compounds scored in any of these assays. Calls come from the whole dose curve; as a rule, active = well fitted curve in the direction sought with a large enough effect; inconclusive = small, poorly fitted or top-dose-only effect, or another doubt; inactive = no such curve, though single readings can be large; an effect the other way counts as inactive or inconclusive.

Results for CCc1ccc(CNC(=O)C2CCN(C(=O)c3ccc(-n4ccc5ccccc54)s3)CC2)cc1 ?
FLuc counter: inactive

How did COc1cc2oc(=O)cc(-c3ccc(-c4ccc(CO)cc4)cc3)c2c(OC)c1OC do in these assays?
ELG1 DNA repair: 5.8µM; ELG1 genotoxic: inactive

Results for Cc1ccc(S(=O)(=O)N(Cc2nc(-c3cccc(C)c3)no2)C2CCCCC2)cc1 ?
FLuc counter: inactive; SMN2 splice up: inactive

Results for COC(=O)c1ccc(NC(=O)c2ccc(C)cc2)o1 ?
ELG1 DNA repair: inconclusive; ELG1 genotoxic: inactive; FLuc counter: 19µM; Rab9 prom act: inactive; NPC1 prom act: inactive; SMN2 splice up: inactive

Results for Cc1cn2c(N)c(C=C3C=C(Cl)C(=O)C(Cl)=C3)c(=O)nc2s1 ?
ELG1 DNA repair: inconclusive; ELG1 genotoxic: inactive; FLuc counter: 17µM; Rab9 prom act: inactive; NPC1 prom act: inactive; SMN2 splice up: inactive

Results for Cc1ccc(O)c(NC(=O)c2ccc3c(c2)C(=O)N(CC(C)C)C3=O)c1 ?
ELG1 DNA repair: inconclusive; ELG1 genotoxic: inconclusive; FLuc counter: 2.4µM; Rab9 prom act: inconclusive; NPC1 prom act: 2.8µM

What do the screens show for `COc1cccc(C(=O)N/N=c2/oc3ccccc3cc2C(N)=O)c1`?
ELG1 DNA repair: inactive; ELG1 genotoxic: inactive; FLuc counter: inactive; Rab9 prom act: inactive; NPC1 prom act: inactive

Results for COc1ccc(-n2nc(C(=O)Nc3ccc(Cl)cn3)c3c4ccccc4n(C)c3c2=O)cc1Cl ?
FLuc counter: inactive; SMN2 splice up: inactive

How did O=C(OC(c1ccccc1)c1nccc2ccccc12)c1cccc([N+](=O)[O-])c1 (centres undefined) do in these assays?
ELG1 DNA repair: inconclusive; ELG1 genotoxic: inconclusive; FLuc counter: inconclusive; Rab9 prom act: inactive; NPC1 prom act: inactive; SMN2 splice up: inactive

How did O=[N+]([O-])c1ccc(NNC(=S)Nc2ccc(F)cc2)cc1 do in these assays?
ELG1 DNA repair: inconclusive; ELG1 genotoxic: inactive; FLuc counter: 19µM; Rab9 prom act: inactive; NPC1 prom act: inactive; SMN2 splice up: inactive

What do the screens show for `Cc1ccc(C)n1-n1cnc2sc(-c3ccccc3)cc2c1=O`?
ELG1 DNA repair: inactive; ELG1 genotoxic: inactive; FLuc counter: inconclusive; Rab9 prom act: inactive; NPC1 prom act: inactive; SMN2 splice up: inactive

What do the screens show for `O=C(CCNS(=O)(=O)c1cccc2nsnc12)Nc1ccc(F)cc1`?
FLuc counter: inactive; SMN2 splice up: inactive

Results for CCOC(=O)c1c(C)[nH]c(C(=O)COC(=O)c2ccccc2NC(=O)c2ccco2)c1C ?
ELG1 DNA repair: inconclusive; ELG1 genotoxic: inactive; FLuc counter: inactive; Rab9 prom act: inactive; NPC1 prom act: inactive; SMN2 splice up: inactive

How did Cc1ccc(C)c(OCc2nc3ccccc3[nH]2)c1 do in these assays?
ELG1 DNA repair: inconclusive; ELG1 genotoxic: inactive; FLuc counter: 15µM; Rab9 prom act: inconclusive; NPC1 prom act: inconclusive; SMN2 splice up: inconclusive

Results for CC1CC(Nc2ccccc2)c2ccccc2N1C(=O)c1cccnc1 (centres undefined) ?
ELG1 DNA repair: 16µM; ELG1 genotoxic: inactive; FLuc counter: inconclusive; Rab9 prom act: inactive; NPC1 prom act: inactive; SMN2 splice up: inactive

What do the screens show for `CCc1ccc(NC(=O)c2ccc3c(c2)N(Cc2ccc(C)cc2)CCS3)cc1`?
FLuc counter: inconclusive; SMN2 splice up: 25µM

What do the screens show for `CCCCS(=O)(=O)N1CCc2nc(-c3ccc(OC)cc3C)c3c(c2C1)CO[C@@H](c1ccccc1)C3`?
SMN2 splice up: inactive[9.22 µM]

How did Cc1c(Nc2nc(-c3cccc([N+](=O)[O-])c3)cs2)c(=O)n(-c2ccccc2)n1C do in these assays?
ELG1 DNA repair: inactive; ELG1 genotoxic: inactive; FLuc counter: inactive; Rab9 prom act: inactive; NPC1 prom act: inactive

Results for CCc1ccc(Nc2n[n+](-c3ccccc3)c(-c3c(Cl)cccc3Cl)s2)cc1 ?
ELG1 DNA repair: inactive; ELG1 genotoxic: inactive; FLuc counter: inactive; Rab9 prom act: inactive; NPC1 prom act: inactive

What do the screens show for `CCOC(=O)c1cccc(NC(=O)CCC(=O)N2CC(C)Oc3ccc(C)cc32)c1` (centres undefined)?
FLuc counter: inactive

What do the screens show for `COC(=O)c1c(NC(=O)c2nc3nc(C)cc(C(F)F)n3n2)sc2c1CCC2`?
ELG1 DNA repair: 23µM; ELG1 genotoxic: inactive; FLuc counter: inactive; Rab9 prom act: inactive; NPC1 prom act: inactive; SMN2 splice up: inactive

What do the screens show for `CC(CNC(=O)CCc1cn(Cc2ccccc2Cl)c2ccccc12)c1ccccc1` (centres undefined)?
FLuc counter: inactive

How did O=C(Cc1ccccc1)N(Cc1cccnc1)c1nc2c(F)cccc2s1 do in these assays?
FLuc counter: inactive

What do the screens show for `CCOC(=O)c1c(C)c(C(=O)Nc2ccc(N(C)C)cc2)c(C)n1CC`?
ELG1 DNA repair: inactive; ELG1 genotoxic: inactive; FLuc counter: 15µM; Rab9 prom act: inactive; NPC1 prom act: inactive; SMN2 splice up: inactive

What do the screens show for `CN1CCc2cccc3c2[C@H]1Cc1ccc(O)c(O)c1-3`?
ELG1 DNA repair: 23µM!; ELG1 genotoxic: inactive; FLuc counter: inconclusive; Rab9 prom act: inactive; NPC1 prom act: inactive; SMN2 splice up: inactive

Results for COc1cc(NS(=O)(=O)c2cc3c(cc2C)n(C)c(=O)c(=O)n3C)cc(OC)c1 ?
FLuc counter: inactive

Results for COc1ccc(/C=N/NC(=O)c2cc3c(OC)ccc(OC)c3[nH]2)cc1O ?
ELG1 DNA repair: inconclusive; ELG1 genotoxic: inactive; FLuc counter: 11µM; Rab9 prom act: inactive; NPC1 prom act: inactive

What do the screens show for `C/C(=N\NC(=O)c1cccc(Cl)c1)c1cccc(NC(=O)c2ccco2)c1`?
ELG1 DNA repair: inconclusive; ELG1 genotoxic: inactive; FLuc counter: 19µM; Rab9 prom act: inactive; NPC1 prom act: inactive; SMN2 splice up: inactive

What do the screens show for `Cc1ccc(C)c(S(=O)(=O)/N=C2\C=C(NS(=O)(=O)c3ccccc3)C(=O)c3ccccc32)c1`?
ELG1 DNA repair: 23µM; ELG1 genotoxic: inactive; FLuc counter: inconclusive; Rab9 prom act: inactive; NPC1 prom act: inactive

How did C/C(=N/NC(=O)c1cccc(N2CCCC2=O)c1)c1ccncc1 do in these assays?
ELG1 DNA repair: inconclusive; ELG1 genotoxic: inconclusive; FLuc counter: 15µM; Rab9 prom act: 3.2µM; NPC1 prom act: inconclusive

What do the screens show for `O=C(Nc1ccccc1Cl)c1ccc(F)c(S(=O)(=O)NCc2ccc(Cl)c(Cl)c2)c1`?
FLuc counter: inactive

What do the screens show for `CCn1c2ccc(Cl)cc2c2nc3ccccc3nc21`?
ELG1 DNA repair: inactive; ELG1 genotoxic: inactive; FLuc counter: inconclusive; Rab9 prom act: inactive; NPC1 prom act: inactive; SMN2 splice up: inactive

How did Cc1ccc(-c2nnc(Nc3ccc(S(N)(=O)=O)cc3)c3ccccc23)cc1S(=O)(=O)N1CCOCC1 do in these assays?
FLuc counter: inactive; SMN2 splice up: inactive
